Laboratory results taken from PubChem BioAssay AID1159580 (chemical genetic matrix, 2015).
Values joined by “and” are separate entries in the source; they are usually repeats but may differ in a detail not shown here. Identical values can stand only once. About 2,000 (36%) of roughly 5,500 compounds were called active. Roughly 18% stayed inconclusive and do not appear here. Cut-off read from the data, not from the text of the source: active = normalized growth mostly below about 0.91 (no sharp cut-off); inconclusive = no clear call, values can overlap the other calls; inactive = mostly above about 0.92. This is one part of the list.

Test: chemical genetic growth profiling, strain panel (AID 1159580);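 note: tested at 20 µM; growth read once vehicle control cultures reached saturation at 30 °C; 1 = growth at the plate median or of vehicle wells; lower values mean less growth of the strain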
Conditions: S. cerevisiae deletion strains, growth OD

Measured: normalized growth

CC(C)[C@@H]1CC[C@@H](C)C[C@H]1OC(=O)c1ccccc1
inactive: locus YAL013W, strain DEP1, hits give low values 1.01 | locus YAL021C, strain ccr4, hits give low values 1.01 | locus YAL026C, strain drs2, hits give low values 1.01 | locus YAL030W, strain snc1, hits give low values 1.01 | locus YBL061C, strain skt5, hits give low values 1.01 | locus YBR009C, strain hhf1, hits give low values 0.999 | locus YBR021W, strain FUR4, hits give low values 0.997 | locus YBR023C, strain chs3, hits give low values 1.01 | locus YBR171W, strain sec66, hits give low values 1 | locus YBR229C, strain ROT2, hits give low values 1.01 | locus YBR231C, strain swc5, hits give low values 1.02 | locus YBR279W, strain paf1, hits give low values 1.01 | locus YCL011C, strain gbp2, hits give low values 1 | locus YCL016C, strain dcc1, hits give low values 1.01 | locus YCL029C, strain bik1, hits give low values 0.99 | locus YCL061C, strain MRC1, hits give low values 1 | locus YCL069W, strain vba3, hits give low values 1 | locus YCR088W, strain abp1, hits give low values 1 | locus YDL005C, strain med2, hits give low values 0.991 | locus YDL035C, strain GPR1, hits give low values 0.988 | locus YDL040C, strain nat1, hits give low values 0.993 | locus YDL074C, strain BRE1, hits give low values 0.995 | locus YDL101C, strain DUN1, hits give low values 0.999 | locus YDL134C, strain PPH21, hits give low values 0.962 | locus YDL185W, strain tfp1, hits give low values 0.997 | locus YDL192W, strain arf1, hits give low values 0.929 | locus YDR001C, strain nth1, hits give low values 0.994 | locus YDR069C, strain doa4, hits give low values 0.999 | locus YDR101C, strain arx1, hits give low values 0.978 | locus YDR137W, strain rgp1, hits give low values 0.942 | locus YDR150W, strain NUM1, hits give low values 1.04 | locus YDR159W, strain sac3, hits give low values 1.02 | locus YDR162C, strain NBP2, hits give low values 0.91 | locus YDR195W, strain ref2 0.975 | locus YDR297W, strain sur2, hits give low values 1.01 | locus YDR318W, strain mcm21, hits give low values 0.992 | locus YDR334W, strain swr1, hits give low values 1 | locus YDR335W, strain msn5, hits give low values 1.01 | locus YDR388W, hits give low values 0.999 | locus YDR392W, strain spt3, hits give low values 0.997 | locus YDR502C, strain sam2, hits give low values 0.995 | locus YEL003W, strain gim4, hits give low values 1.02 | locus YEL037C, strain rad23, hits give low values 1.01 | locus YEL061C, strain CIN8 (second series), hits give low values 1.01 | locus YEL061C, strain CIN8, hits give low values 1.03 | locus YER015W, strain faa2, hits give low values 1.01 | locus YER016W, strain bim1, hits give low values 0.999 | locus YER110C, hits give low values 1 | locus YER111C, strain swi4, hits give low values 1.01 | locus YER155C, strain BEM2 (second series), hits give low values 1.02 | locus YER155C, strain BEM2, hits give low values 1.01 | locus YER167W, strain BCK2, hits give low values 1.01 | locus YFR010W, strain ubp6, hits give low values 1.01 | locus YGL078C, strain dbp3, hits give low values 0.971 | locus YGL086W, strain mad1, hits give low values 0.999 | locus YGL167C, strain pmr1, hits give low values 1 | locus YGL173C, strain kem1, hits give low values 1.02 | locus YGL227W, strain vid30, hits give low values 1 | locus YGL240W, strain doc1, hits give low values 1.03 | locus YGL248W, strain PDE1, hits give low values 0.94 | locus YGL253W, strain hxk2, hits give low values 1.01 | locus YGR135W, strain pre9, hits give low values 0.974 | locus YGR252W, strain gcn5, hits give low values 0.959 | locus YHR013C, strain ard1, hits give low values 1.06 | locus YHR027C, strain rpn1, hits give low values 1 | locus YHR030C, strain SLT2, hits give low values 1.02 and 1.01 | locus YHR079C, strain IRE1 (second series), hits give low values 0.997 | locus YHR079C, strain IRE1, hits give low values 1.01 | locus YHR094C, strain hxt1, hits give low values 1 | locus YHR129C, strain ARP1, hits give low values 1.01 | locus YHR142W, strain chs7, hits give low values 0.976 | locus YHR200W, strain rpn10, hits give low values 1.02 | locus YIL066C, strain RNR3, hits give low values 1.01 | locus YIL073C, strain SPO22, hits give low values 0.881 | locus YIL125W, strain kgd1, hits give low values 0.99 | locus YIR030C, strain dcg1, hits give low values 0.996 | locus YJL092W, strain hpr5, hits give low values 1 | locus YJL095W, strain BCK1 (second series), hits give low values 1.01 | locus YJL095W, strain BCK1, hits give low values 0.992 and 1.02 | locus YJL115W, strain asf1, hits give low values 1 | locus YJL129C, strain trk1, hits give low values 0.994 | locus YJL134W, strain LCB3, hits give low values 1.02 | locus YJL154C, strain vps35, hits give low values 0.993 | locus YJL164C, strain tpk1, hits give low values 0.997 | locus YJL166W, strain qcr8, hits give low values 0.984 | locus YJL168C, strain set2, hits give low values 0.986 | locus YJL187C, strain SWE1 (second series), hits give low values 1 | locus YJL187C, strain SWE1, hits give low values 1.01 | locus YJR043C, strain POL32, hits give low values 1.03 | locus YJR066W, strain TOR1, hits give low values 0.951 | locus YKL009W, strain mrt4, hits give low values 0.985 | locus YKL068W, hits give low values 1.01 | locus YKL085W, strain MDH1 (second series), hits give low values 1.01 | locus YKL085W, strain MDH1, hits give low values 1.01 | locus YKL160W, strain elf1, hits give low values 0.998 | locus YKR001C, strain vps1, hits give low values 0.91 | locus YKR026C, strain gcn3, hits give low values 0.977 | locus YKR091W, strain srl3, hits give low values 0.995 | locus YLL001W, strain dnm1, hits give low values 0.993 | locus YLL026W, hits give low values 1 | locus YLL041C, strain sdh2, hits give low values 0.996 | locus YLR027C, strain aat2, hits give low values 1 | locus YLR039C, strain RIC1, hits give low values 0.922 | locus YLR058C, strain SHM2, hits give low values 1.01 | locus YLR102C, strain apc9, hits give low values 1 | locus YLR113W, strain HOG1, hits give low values 1.02 | locus YLR221C, strain rsa3, hits give low values 0.997 | locus YLR258W, strain gsy2, hits give low values 1 | locus YLR262C, strain YPT6 (second series), hits give low values 0.973 | locus YLR262C, strain YPT6, hits give low values 0.981 | locus YLR268W, strain sec22, hits give low values 0.997 | locus YLR320W, strain mms22, hits give low values 1.01 | locus YLR330W, strain CHS5, hits give low values 1.02 | locus YLR342W, strain FKS1 (second series), hits give low values 1.06 | locus YLR342W, strain FKS1, hits give low values 1.01 | locus YLR357W, strain rsc2, hits give low values 1.01 | locus YLR370C, strain arc18, hits give low values 1.01 | locus YLR371W, strain rom2, hits give low values 1 | locus YLR384C, strain iki3, hits give low values 1.03 | locus YLR418C, strain cdc73, hits give low values 1 | locus YML016C, strain PPZ1, hits give low values 1.01 | locus YML032C, strain rad52, hits give low values 1.01 | locus YML120C, strain ndi1, hits give low values 1.02 | locus YML124C, strain tub3, hits give low values 0.999 | locus YMR058W, strain fet3, hits give low values 1.02 | locus YMR078C, strain ctf18, hits give low values 1 | locus YMR125W, strain sto1, hits give low values 0.992 | locus YMR129W, hits give low values 0.999 | locus YMR205C, strain PFK2, hits give low values 1.04 | locus YMR223W, strain ubp8, hits give low values 0.995 | locus YMR231W, strain pep5, hits give low values 1 | locus YMR307W, strain GAS1, hits give low values 0.948 | locus YNL067W, strain RPL9B, hits give low values 1 | locus YNL071W, strain lat1, hits give low values 1 | locus YNL153C, strain GIM3, hits give low values 1.02 | locus YNL183C, strain NPR1, hits give low values 0.946 | locus YNL209W, strain ssb2, hits give low values 1 | locus YNL233W, strain BNI4, hits give low values 1 | locus YNL248C, strain rpa49, hits give low values 0.986 | locus YNL250W, strain rad50, hits give low values 1.02 | locus YNL271C, strain bni1, hits give low values 0.993 | locus YNL298W, strain CLA4, hits give low values 0.992 | locus YNL307C, strain MCK1, hits give low values 1.01 | locus YNL322C, strain KRE1 (second series), hits give low values 1.01 | locus YNL322C, strain KRE1, hits give low values 1.01 | locus YNR049C, strain mso1, hits give low values 1 | locus YNR052C, strain pop2, hits give low values 0.989 | locus YOL012C, strain htz1 1.15 | locus YOL147C, strain pex11, hits give low values 1 | locus YOR001W, strain rrp6, hits give low values 0.999 | locus YOR061W, strain CKA2, hits give low values 1.01 | locus YOR069W, strain VPS5, hits give low values 1.01 | locus YOR070C, strain gyp1, hits give low values 1.01 | locus YOR080W, strain dia2, hits give low values 1.01 | locus YOR083W, strain WHI5, hits give low values 1 | locus YOR106W, strain vam3, hits give low values 0.949 | locus YOR136W, strain idh2, hits give low values 0.996 | locus YOR144C, strain elg1, hits give low values 1 | locus YOR184W, strain ser1, hits give low values 0.921 | locus YOR231W, strain MKK1, hits give low values 1.02 | locus YOR265W, strain rbl2, hits give low values 0.997 | locus YOR270C, strain vph1, hits give low values 1.01 | locus YOR290C, strain snf2, hits give low values 0.979 | locus YOR316C, strain cot1, hits give low values 1 | locus YPL051W, strain arl3, hits give low values 1 | locus YPL078C, strain atp4, hits give low values 0.999 | locus YPL106C, strain sse1, hits give low values 1.02 | locus YPL240C, strain hsp82, hits give low values 1 | locus YPL241C, strain CIN2, hits give low values 1.02 | locus YPL256C, strain CLN2, hits give low values 1.02 | locus YPR119W, strain clb2, hits give low values 0.993 | locus YPR141C, strain kar3, hits give low values 1.01 | locus YPR163C, strain tif3, hits give low values 1 | locus YPR167C, strain met16, hits give low values 0.993 | strain wtn01, hits give low values 1
